# Assay results: PubChem BioAssay (EPA / NIEHS)
# Where “and” joins values, the source holds several entries; their conditions need not be identical. Identical values can stand only once. Inconclusive results are not listed. Calls of active or inactive are those of the source. Rule for the calls: active = hit-call score of the fitted dose curve at least 0.9, where 1 is the maximum; inconclusive = response in the unintended direction; inactive = score below 0.9.
# Legend:
# [1] = target: sheep Cyclooxygenase-1 (Cox1), PTGS1 (gene 443551) (UniProt P05979); experiment: NVS_ENZ_oCOX1: NovaScreen (NVS) Enzymatic Assay for sheep Cyclooxygenase-1 (Cox1) (AID 2283239);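 note: actives reduce cyclooxygenase activity so potencies are for inhibitors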
# Procedure, shortened: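 Tested in duplicate at 25 uM, then in concentration series if active, against seminal vesicle extract from sheep. Enzyme activity was measured colorimetrically at 0.66 hour and normalised to DMSO.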
# [2] = target: guinea pig Leukotriene D4 Receptor (LTD4), CYSLTR1 (gene 100135514) (UniProt Q2NNR5); experiment: NVS_GPCR_gLTD4: NovaScreen (NVS) G Protein-Coupled Receptor Assay for guinea pig Leukotriene D4 Receptor (LTD4) (AID 2283248)
# Procedure, shortened: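 Radioligand displacement on guinea pig lung membranes, 1 h incubation, filtration and scintillation counting; DMSO as negative control. Duplicate 25 uM primary screen, then singleton concentration-response up to 50 uM.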
# [3] = target: sheep Cyclooxygenase-2 (Cox2), PTGS2 (gene 443460) (UniProt P79208); experiment: NVS_ENZ_oCOX2: NovaScreen (NVS) Enzymatic Assay for sheep Cyclooxygenase-2 (Cox2) (AID 2283231)
# Procedure, shortened: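 Ovine placental enzyme, cell-free; chemical added, 0.66 h, absorbance (colorimetric). Screen 25 uM in duplicate; ≥threshold hits titrated, top 50 uM. Inhibition = signal loss vs DMSO.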
# [4] = target: human Serotonin, 5-Hydroxytryptamine Receptor 6 (5HT6), HTR6 (gene 3362) (UniProt P50406); experiment: NVS_GPCR_h5HT6: NovaScreen (NVS) G Protein-Coupled Receptor Assay for human Serotonin, 5-Hydroxytryptamine Receptor 6 (5HT6) (AID 2283253)
# Procedure, shortened: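 Radioligand binding to 5HT6 in HEK293-derived membranes, cell-free, 1 h after dosing; bound ligand measured by filter-based scintillation counting. Primary screen in duplicate at 25 uM; actives retested in concentration series.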
# [5] = target: human Adenosine A1 Receptor (AdoRA1), ADORA1 (gene 134) (UniProt P30542); experiment: NVS_GPCR_hAdoRA1: NovaScreen (NVS) G Protein-Coupled Receptor Assay for human Adenosine A1 Receptor (AdoRA1) (AID 2283254)
# Procedure, shortened: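 Hum. cortical membranes + radioligand, cmpd 1 h; filtration, scintillation count. Readout = decrease vs DMSO. Primary 25 uM dup; hits → conc. series.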
# [6] = target: human Adenosine A2a Receptor (AdoRA2a), ADORA2A (gene 135) (UniProt P29274); experiment: NVS_GPCR_hAdoRA2a: NovaScreen (NVS) G Protein-Coupled Receptor Assay for human Adenosine A2a Receptor (AdoRA2a) (AID 2283256)
# Procedure, shortened: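 Radioligand displacement on HEK293-derived membrane protein, cell-free; filter-based scintillation counting 1.5 hours after dosing, loss of signal vs DMSO. Single-point duplicate screen at 25 uM, actives retested in concentration series.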
# [7] = target: rabbit Imidazoline 2 Central (I2C), CKB (gene 100009085) (UniProt P00567); experiment: NVS_ENZ_rabI2C: NovaScreen (NVS) Enzymatic Assay for rabbit Imidazoline 2 Central (I2C) (AID 2283228)
# Procedure, shortened: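 Rabbit brain membranes, cell-free; readout by filter-based scintillation counting 1.5 hours after dosing, loss of signal vs DMSO. Initial duplicate test at 25 uM, then concentration-response with 50 uM top concentration.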
# [8] = target: human Vascular Endothelial Growth Factor Receptor 2 (VEGFR2), KDR (gene 3791) (UniProt P35968); experiment: NVS_ENZ_hVEGFR2: NovaScreen (NVS) Enzymatic Assay for human Vascular Endothelial Growth Factor Receptor 2 (VEGFR2) (AID 2283230)
# Procedure, shortened: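 Cell-free recombinant VEGFR2 kinase, fluorescent substrate with electrophoretic mobility-shift separation; read 1 h after dosing. Screened at 25 uM in duplicate, hits to concentration-response up to 50 uM; loss-of-signal versus DMSO.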
# [9] = NVS_GPCR_bNPY_NonSelective: NovaScreen (NVS) G Protein-Coupled Receptor Assay for bovine Neuropeptide Y (NPY) Receptor, Non-selective Binding (AID 2283245)
# Procedure, shortened: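 Bovine hippocampal membranes incubated 1 hour with radioligand and test chemical. Bound ligand measured by filter-based scintillation counting. Single-concentration screen at 25 uM in duplicate, then concentration-response up to 50 uM.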
# [10] = target: human Serotonin, 5-Hydroxytryptamine Receptor 5A (5HT5A), HTR5A (gene 3361) (UniProt P47898); experiment: NVS_GPCR_h5HT5A: NovaScreen (NVS) G Protein-Coupled Receptor Assay for human Serotonin, 5-Hydroxytryptamine Receptor 5A (5HT5A) (AID 2283251)
# Procedure, shortened: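 Cell-free radioligand displacement binding on HEK293-derived membrane protein, 1 h incubation, filter-based scintillation counting. Primary screen in duplicate at 25 uM, actives followed in concentration series; loss of signal fitted versus DMSO.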
# [11] = target: human Serotonin, 5-Hydroxytryptamine Receptor 7 (5HT7), HTR7 (gene 3363) (UniProt P34969); experiment: NVS_GPCR_h5HT7: NovaScreen (NVS) G Protein-Coupled Receptor Assay for human Serotonin, 5-Hydroxytryptamine Receptor 7 (5HT7) (AID 2283255);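 note: hits reduce specific radioligand binding relative to DMSO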
# Procedure, shortened: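 Radioligand displacement on membranes from CHO cells expressing human 5HT7, 1 h incubation, filter-based scintillation counting. Primary screen used a single 25 uM concentration in duplicate; actives were followed up in concentration series.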
# [12] = target: rat Constitutive Nitric Oxide Synthase (CNOS), Nos1 (gene 24598) (UniProt P29476); experiment: NVS_ENZ_rCNOS: NovaScreen (NVS) Enzymatic Assay for rat Constitutive Nitric Oxide Synthase (CNOS) (AID 2283236)
# Procedure, shortened: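 Enzyme activity in rat brain membrane preparation, read 1 h after dosing by filter-based radiometric scintillation counting. Primary screen in duplicate at 25 uM; actives (e.g., ≥30% inhibition) then run in concentration-response up to 50 uM.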
# [13] = target: bovine Dopamine Receptor (DR), Non-selective Binding, DRD1 (gene 281125) (UniProt Q95136); experiment: NVS_GPCR_bDR_NonSelective: NovaScreen (NVS) G Protein-Coupled Receptor Assay for bovine Dopamine Receptor (DR), Non-selective Binding (AID 2283241)
# Procedure, shortened: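 Bovine striatal membranes; radioligand displacement read by filtration and scintillation counting 1 h after dosing, loss of signal vs DMSO. Screened in duplicate at 25 uM, then concentration-response for hits.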
# [14] = system: bovine Histamine 1 Receptor (H1), gene 281231; experiment: NVS_GPCR_bH1: NovaScreen (NVS) G Protein-Coupled Receptor Assay for bovine Histamine 1 Receptor (H1) (AID 2283246)
# Procedure, shortened: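 Radioligand displacement on bovine cerebellar membranes, 1 h after dosing, filter-based scintillation read-out; loss of signal vs DMSO. Duplicate single-concentration screen at 25 uM, then concentration-response up to 50 uM for hits.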
# [15] = system: guinea pig Leukotriene B4 Receptor (LTB4), gene 100379538; experiment: NVS_GPCR_gLTB4: NovaScreen (NVS) G Protein-Coupled Receptor Assay for guinea pig Leukotriene B4 Receptor (LTB4) (AID 2283247)
# Procedure, shortened: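 Radioligand displacement on guinea pig spleen membranes, filter-based scintillation counting 2 h after dosing. Primary duplicate single point at 25 uM; hits over threshold (e.g. 30% inhibition) run in concentration-response up to 50 uM, DMSO baseline.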
# [16] = system: guinea pig Muscarinic, Peripheral (Mperiperal) Receptor, Non-selective Binding, gene 100379235; experiment: NVS_GPCR_gMPeripheral_NonSelective: NovaScreen (NVS) G Protein-Coupled Receptor Assay for guinea pig Muscarinic, Peripheral (Mperiperal) Receptor, Non-selective Binding (AID 2283250)
# Procedure, shortened: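 Guinea pig bladder membranes, radioligand binding read 1 h after dosing by filter scintillation counting; loss of signal vs DMSO. Primary duplicate screen at 25 uM, then concentration-response up to 50 uM.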
# [17] = target: guinea pig Opioid, Kappa 1 Receptor (OpiateK), OPRK1 (gene 100135587) (UniProt P41144); experiment: NVS_GPCR_gOpiateK: NovaScreen (NVS) G Protein-Coupled Receptor Assay for guinea pig Opioid, Kappa 1 Receptor (OpiateK) (AID 2283252);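 note: radioligand displacement from kappa opioid receptor in guinea pig cerebellar membranes; active means reduced radioligand binding relative to DMSO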
# Procedure, shortened: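 Guinea pig cerebellar membranes, radioligand displacement with filter-based scintillation counting, 2 h after dosing. Primary screen single concentration 25 uM in duplicate; actives retested in concentration series; loss of binding fitted versus DMSO.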
# [18] = target: human Adrenergic, Alpha 2A Receptor (Adra2A), ADRA2A (gene 150) (UniProt P08913); experiment: NVS_GPCR_hAdra2A: NovaScreen (NVS) G Protein-Coupled Receptor Assay for human Adrenergic, Alpha 2A Receptor (Adra2A) (AID 2283257)
# Procedure, shortened: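 Radioligand filter-binding was run on HT29-derived membranes, cell-free, read by scintillation counting 1 h after dosing. Primary screening was in duplicate at 25 uM, with concentration series in follow-up. Loss of signal versus DMSO indicates displacement.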
# [19] = target: human Vascular Endothelial Growth Factor Receptor 3 (VEGFR3), FLT4 (gene 2324) (UniProt P35916); experiment: NVS_ENZ_hVEGFR3: NovaScreen (NVS) Enzymatic Assay for human Vascular Endothelial Growth Factor Receptor 3 (VEGFR3) (AID 2283229)
# Procedure, shortened: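 Cell-free recombinant VEGFR3 kinase reaction with fluorescent substrate, read 1 h after dosing by electrophoretic mobility shift separation of substrate and product. Single-concentration duplicate screen at 25 uM, then concentration-response up to 50 uM; loss of activity versus DMSO.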
# [20] = target: Adenosine receptor A1 (Bos taurus) (UniProt P28190); experiment: NVS_GPCR_bAdoR_NonSelective: NovaScreen (NVS) G Protein-Coupled Receptor Assay for bovine Adenosine Receptor (AdoR), Non-selective Binding (AID 2283244)
# Procedure, shortened: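 Bovine striatal membranes, radioligand displacement binding, 1 h after dosing, filter-based scintillation counting. Screened in duplicate at 25 uM, then concentration-response up to 50 uM; loss of specific binding relative to DMSO.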
# Sequence of sheep Cyclooxygenase-1 (Cox1), PTGS1 (gene 443551) (P05979 whole entry, looked up): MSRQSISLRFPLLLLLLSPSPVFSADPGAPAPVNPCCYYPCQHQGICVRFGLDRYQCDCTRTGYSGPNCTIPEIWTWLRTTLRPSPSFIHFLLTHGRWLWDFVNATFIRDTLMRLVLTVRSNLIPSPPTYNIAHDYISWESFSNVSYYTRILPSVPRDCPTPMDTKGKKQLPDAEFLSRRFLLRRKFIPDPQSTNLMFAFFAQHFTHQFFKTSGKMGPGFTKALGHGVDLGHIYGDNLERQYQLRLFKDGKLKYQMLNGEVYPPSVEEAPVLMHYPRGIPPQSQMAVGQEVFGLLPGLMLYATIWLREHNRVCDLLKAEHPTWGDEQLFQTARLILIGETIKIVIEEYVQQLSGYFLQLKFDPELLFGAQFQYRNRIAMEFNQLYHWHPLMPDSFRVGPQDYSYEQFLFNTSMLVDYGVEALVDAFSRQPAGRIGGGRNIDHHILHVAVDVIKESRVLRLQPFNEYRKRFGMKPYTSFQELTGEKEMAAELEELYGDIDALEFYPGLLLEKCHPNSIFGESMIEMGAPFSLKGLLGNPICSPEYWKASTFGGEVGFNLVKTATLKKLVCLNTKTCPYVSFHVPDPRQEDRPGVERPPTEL
# Sequence of human Serotonin, 5-Hydroxytryptamine Receptor 7 (5HT7), HTR7 (gene 3363) (P34969 whole entry, looked up): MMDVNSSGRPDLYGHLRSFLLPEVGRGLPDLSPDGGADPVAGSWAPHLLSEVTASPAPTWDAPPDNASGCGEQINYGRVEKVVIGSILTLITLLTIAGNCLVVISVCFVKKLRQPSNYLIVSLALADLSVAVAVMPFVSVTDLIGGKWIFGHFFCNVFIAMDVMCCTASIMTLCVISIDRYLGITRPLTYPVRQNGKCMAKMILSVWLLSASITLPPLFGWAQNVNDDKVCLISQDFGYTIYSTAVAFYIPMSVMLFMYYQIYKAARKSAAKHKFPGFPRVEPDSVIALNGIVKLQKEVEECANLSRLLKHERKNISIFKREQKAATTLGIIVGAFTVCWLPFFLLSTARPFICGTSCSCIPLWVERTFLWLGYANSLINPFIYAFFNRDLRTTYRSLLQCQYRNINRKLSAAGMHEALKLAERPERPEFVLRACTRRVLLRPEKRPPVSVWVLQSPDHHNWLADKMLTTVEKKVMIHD
# Sequence of guinea pig Opioid, Kappa 1 Receptor (OpiateK), OPRK1 (gene 100135587) (P41144 whole entry, looked up): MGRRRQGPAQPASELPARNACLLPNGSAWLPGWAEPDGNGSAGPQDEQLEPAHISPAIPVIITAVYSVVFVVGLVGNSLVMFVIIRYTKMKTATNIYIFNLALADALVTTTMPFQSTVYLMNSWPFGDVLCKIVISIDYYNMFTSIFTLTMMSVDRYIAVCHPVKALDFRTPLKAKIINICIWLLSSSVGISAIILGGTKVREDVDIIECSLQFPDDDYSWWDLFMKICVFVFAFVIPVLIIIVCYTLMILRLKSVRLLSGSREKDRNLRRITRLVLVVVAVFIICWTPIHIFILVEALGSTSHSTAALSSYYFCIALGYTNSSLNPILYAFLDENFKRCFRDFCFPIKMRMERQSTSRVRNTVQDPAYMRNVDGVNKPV
# Sequence of sheep Cyclooxygenase-2 (Cox2), PTGS2 (gene 443460) (P79208 whole entry, looked up): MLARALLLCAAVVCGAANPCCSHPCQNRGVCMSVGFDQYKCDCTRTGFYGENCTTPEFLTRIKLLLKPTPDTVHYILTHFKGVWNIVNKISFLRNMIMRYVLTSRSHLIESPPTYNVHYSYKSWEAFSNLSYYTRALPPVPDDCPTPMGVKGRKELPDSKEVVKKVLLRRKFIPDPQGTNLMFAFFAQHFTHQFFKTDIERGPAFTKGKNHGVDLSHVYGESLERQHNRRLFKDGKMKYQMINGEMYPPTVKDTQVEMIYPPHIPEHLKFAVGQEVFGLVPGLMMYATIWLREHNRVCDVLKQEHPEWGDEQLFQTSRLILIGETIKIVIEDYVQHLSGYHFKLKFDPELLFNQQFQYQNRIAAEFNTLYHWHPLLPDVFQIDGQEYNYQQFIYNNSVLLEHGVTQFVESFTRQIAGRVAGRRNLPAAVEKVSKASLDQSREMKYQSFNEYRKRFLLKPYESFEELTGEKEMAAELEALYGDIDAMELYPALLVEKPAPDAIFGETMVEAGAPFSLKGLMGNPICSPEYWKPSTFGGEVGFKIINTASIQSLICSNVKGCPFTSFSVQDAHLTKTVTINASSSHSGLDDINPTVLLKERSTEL
# Sequence of guinea pig Leukotriene D4 Receptor (LTD4), CYSLTR1 (gene 100135514) (Q2NNR5 whole entry, looked up): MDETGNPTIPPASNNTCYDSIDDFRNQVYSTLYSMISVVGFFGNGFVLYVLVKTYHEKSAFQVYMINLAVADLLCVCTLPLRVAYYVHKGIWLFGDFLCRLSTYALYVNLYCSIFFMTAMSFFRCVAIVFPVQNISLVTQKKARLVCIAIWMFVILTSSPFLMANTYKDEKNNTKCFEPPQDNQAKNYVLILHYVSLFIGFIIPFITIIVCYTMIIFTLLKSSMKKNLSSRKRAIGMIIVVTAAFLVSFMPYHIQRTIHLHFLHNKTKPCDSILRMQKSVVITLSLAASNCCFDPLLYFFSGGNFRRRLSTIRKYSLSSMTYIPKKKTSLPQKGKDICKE
# Sequence of bovine Dopamine Receptor (DR), Non-selective Binding, DRD1 (gene 281125) (Q95136 whole entry, looked up): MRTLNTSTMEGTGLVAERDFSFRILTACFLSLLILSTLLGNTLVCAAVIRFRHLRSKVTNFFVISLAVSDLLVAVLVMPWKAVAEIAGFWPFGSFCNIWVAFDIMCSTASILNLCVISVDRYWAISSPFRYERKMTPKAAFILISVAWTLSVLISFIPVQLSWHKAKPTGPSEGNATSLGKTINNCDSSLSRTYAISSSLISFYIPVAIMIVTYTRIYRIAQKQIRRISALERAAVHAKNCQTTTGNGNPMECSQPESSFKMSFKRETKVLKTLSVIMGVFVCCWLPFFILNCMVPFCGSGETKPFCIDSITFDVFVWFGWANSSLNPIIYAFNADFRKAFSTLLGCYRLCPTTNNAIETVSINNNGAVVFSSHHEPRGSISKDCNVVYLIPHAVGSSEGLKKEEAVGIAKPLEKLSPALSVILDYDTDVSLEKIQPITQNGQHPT
# Sequence of human Serotonin, 5-Hydroxytryptamine Receptor 5A (5HT5A), HTR5A (gene 3361) (P47898 whole entry, looked up): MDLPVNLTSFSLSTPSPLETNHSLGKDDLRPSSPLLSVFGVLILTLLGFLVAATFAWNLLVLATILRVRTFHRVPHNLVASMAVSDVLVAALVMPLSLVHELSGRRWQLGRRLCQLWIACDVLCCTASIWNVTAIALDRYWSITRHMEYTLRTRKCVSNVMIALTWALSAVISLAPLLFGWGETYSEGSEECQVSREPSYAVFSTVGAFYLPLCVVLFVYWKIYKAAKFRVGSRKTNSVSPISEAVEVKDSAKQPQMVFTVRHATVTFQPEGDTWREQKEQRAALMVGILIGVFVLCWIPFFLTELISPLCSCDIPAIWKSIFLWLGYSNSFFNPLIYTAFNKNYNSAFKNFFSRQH
# Sequence of human Adenosine A1 Receptor (AdoRA1), ADORA1 (gene 134) (P30542 whole entry, looked up): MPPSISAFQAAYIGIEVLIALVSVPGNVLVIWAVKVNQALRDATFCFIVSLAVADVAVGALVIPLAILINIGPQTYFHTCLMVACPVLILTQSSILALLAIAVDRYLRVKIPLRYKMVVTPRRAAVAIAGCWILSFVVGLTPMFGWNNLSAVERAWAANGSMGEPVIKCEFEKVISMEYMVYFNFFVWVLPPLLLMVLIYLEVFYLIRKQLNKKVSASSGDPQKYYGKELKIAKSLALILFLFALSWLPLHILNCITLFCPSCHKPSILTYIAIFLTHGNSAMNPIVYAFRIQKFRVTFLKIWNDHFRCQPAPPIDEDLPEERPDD
# Sequence of human Vascular Endothelial Growth Factor Receptor 2 (VEGFR2), KDR (gene 3791) (P35968 whole entry, looked up): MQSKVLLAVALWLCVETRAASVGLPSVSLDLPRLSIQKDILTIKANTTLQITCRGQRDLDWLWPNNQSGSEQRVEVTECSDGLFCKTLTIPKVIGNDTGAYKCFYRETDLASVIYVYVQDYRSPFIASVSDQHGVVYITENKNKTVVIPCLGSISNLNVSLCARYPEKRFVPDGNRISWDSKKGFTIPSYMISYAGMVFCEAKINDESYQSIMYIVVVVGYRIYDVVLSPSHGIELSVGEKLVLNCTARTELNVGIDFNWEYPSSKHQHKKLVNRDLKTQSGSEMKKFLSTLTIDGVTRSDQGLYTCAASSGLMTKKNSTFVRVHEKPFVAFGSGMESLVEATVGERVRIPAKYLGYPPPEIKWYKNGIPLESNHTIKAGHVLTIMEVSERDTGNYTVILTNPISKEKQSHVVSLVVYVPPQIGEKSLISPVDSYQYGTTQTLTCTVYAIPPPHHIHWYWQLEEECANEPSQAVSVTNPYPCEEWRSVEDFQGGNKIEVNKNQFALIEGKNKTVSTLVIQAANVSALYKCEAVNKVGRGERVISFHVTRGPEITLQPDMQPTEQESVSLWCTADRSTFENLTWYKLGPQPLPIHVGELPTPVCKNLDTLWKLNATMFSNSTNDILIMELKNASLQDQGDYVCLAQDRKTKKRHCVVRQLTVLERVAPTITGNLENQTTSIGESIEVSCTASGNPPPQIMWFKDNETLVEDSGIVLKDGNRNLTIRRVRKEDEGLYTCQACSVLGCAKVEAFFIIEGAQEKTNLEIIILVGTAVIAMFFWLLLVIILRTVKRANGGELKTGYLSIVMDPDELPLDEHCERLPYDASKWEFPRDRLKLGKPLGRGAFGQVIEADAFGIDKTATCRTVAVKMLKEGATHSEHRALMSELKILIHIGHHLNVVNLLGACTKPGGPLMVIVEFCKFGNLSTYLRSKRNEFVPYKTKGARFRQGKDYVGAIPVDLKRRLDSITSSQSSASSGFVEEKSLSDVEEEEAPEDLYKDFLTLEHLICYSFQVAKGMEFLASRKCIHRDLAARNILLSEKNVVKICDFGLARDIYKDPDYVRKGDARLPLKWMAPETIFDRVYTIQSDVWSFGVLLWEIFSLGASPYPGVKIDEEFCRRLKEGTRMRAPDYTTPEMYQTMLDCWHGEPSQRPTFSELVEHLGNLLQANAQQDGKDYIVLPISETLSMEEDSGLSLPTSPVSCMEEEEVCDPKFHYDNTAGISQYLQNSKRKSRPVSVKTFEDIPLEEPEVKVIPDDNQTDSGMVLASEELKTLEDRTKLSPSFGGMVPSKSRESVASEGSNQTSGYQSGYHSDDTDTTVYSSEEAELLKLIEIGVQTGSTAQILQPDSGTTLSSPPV
smiles,measurement,setting,value
CCC(=O)O,AC50,[1],0.00683 µM (active)
CC(C)(C)c1ccc(O)c(O)c1,outcome,[2],inactive
CNNCc1ccc(C(=O)NC(C)C)cc1,AC50,[1],25 µM (active)
OCC(CO)(CBr)CBr,AC50,[3],16.7 µM (active)
CN(Cc1cnc2nc(N)nc(N)c2n1)c1ccc(C(=O)N[C@@H](CCC(=O)O)C(=O)O)cc1,AC50,[1],1.98 µM (active)
same,outcome,[4],inactive
same,outcome,[5],inactive
same,AC50,[6],9.68 µM (active)
Cc1ccc(C(=O)c2ccccc2)cc1,AC50,[1],15.5 µM (active)
CCCCc1oc2ccccc2c1C(=O)c1cc(I)c(OCCN(CC)CC)c(I)c1,outcome,[7],inactive
same,outcome,[8],inactive
same,outcome,[9],inactive
same,AC50,[10],13.7 µM (active)
same,AC50,[4],7.27 µM (active)
same,outcome,[5],inactive
same,AC50,[11],6.72 µM (active)
CC(=O)Nc1ccc(O)cc1,outcome,[3],inactive
CCCCC=O,outcome,[3],inactive
N=C(N)c1ccc(OCCCCCOc2ccc(C(=N)N)cc2)cc1,AC50,[7],0.0332 µM (active)
same,AC50,[3],7.19 µM (active)
same,AC50,[12],6.42 µM (active)
same,outcome,[13],inactive
same,outcome,[14],inactive
same,AC50,[15],2.4 µM (active)
same,AC50,[16],0.954 µM (active)
same,outcome,[10],inactive
same,AC50,[17],17.2 µM (active)
same,AC50,[11],3.18 µM (active)
same,AC50,[18],23.2 µM (active)
CN(C)CCOC(c1ccccc1)c1ccccc1,AC50,[7],8.46 µM (active)
same,AC50,[13],5.83 µM (active)
same,AC50,[14],0.101 µM (active)
same,AC50,[16],0.574 µM (active)
same,AC50,[17],13 µM (active)
CCCCCCCCCCCCCCCC(=O)OC,outcome,[2],inactive
O=C1OC2(c3ccccc31)c1cc(I)c(O)c(I)c1Oc1c2cc(I)c(O)c1I,outcome,[17],inactive
same,AC50,[5],6.25 µM (active)
CCCCCCCCCCCCCCCCCC[N+](C)(C)Cc1ccccc1,outcome,[1],inactive
O=C(CCCN1CCC(O)(c2ccc(Cl)cc2)CC1)c1ccc(F)cc1,AC50,[7],14.4 µM (active)
same,AC50,[13],0.0124 µM (active)
same,AC50,[14],10.5 µM (active)
same,AC50,[16],5.15 µM (active)
same,outcome,[10],inactive
CC1=NN(c2ccccc2)C(=O)C1,AC50,[1],28.2 µM (active)
CN(C)c1ccc(C(=C2C=CC(=[N+](C)C)C=C2)c2ccccc2)cc1,AC50,[17],15 µM (active) and 12.5 µM (active)
same,outcome,[6],inactive
CCCCCCCCCCCCOS(=O)(=O)O,AC50,[19],29.3 µM (active)
same,AC50,[8],16.9 µM (active)
same,outcome,[12],inactive
same,outcome,[20],inactive
same,AC50,[15],25 µM (active)
same,AC50,[2],8.99 µM (active)
same,AC50,[10],9.77 µM (active)
same,AC50,[11],25 µM (active)
O=C(c1ccccc1)c1ccccc1,outcome,[20],inactive
Cc1[nH]nc2c1N=C(c1ccccc1Cl)c1cc([N+](=O)[O-])ccc1N2,AC50,[19],0.00229 µM (active)
same,AC50,[8],0.00463 µM (active)
same,outcome,[5],inactive
C=CC(C)(CCC=C(C)C)OC(C)=O (configuration not stated),AC50,[17],46.5 µM (active)
CS(=O)(=O)c1ccc([C@@H](CC2CCCC2)C(=O)Nc2cnccn2)cc1Cl,AC50,[3],25 µM (active)
same,outcome,[2],inactive
same,outcome,[5],inactive
